# Test results reported in PubChem BioAssay (NCI).
# This is part of a sample that, as a whole, favours compounds with a hit. Of some 83,000 tested, about 20% had one in any assay.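 96-well plates, one dose, 48 hours. Percent growth reported; active if below 10.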 Unmarked numbers belong to inactive results. Active and inactive are the calls of the source.
# Assays:
# Assay in all cases: NCI-60 one-dose screen, 48 h (100 = growth as untreated, 0 = no growth, -100 = all killed)
# Conditions in all cases: 10 µM unless noted
# SR leukemia = tested on: SR leukemia
# RPMI-8226 leukemia = tested on: RPMI-8226 leukemia
# OVCAR-8 ovarian = tested on: OVCAR-8 ovarian
# OVCAR-5 ovarian = tested on: OVCAR-5 ovarian
# OVCAR-4 ovarian = tested on: OVCAR-4 ovarian
# SK-OV-3 ovarian = tested on: SK-OV-3 ovarian
# IGROV1 ovarian = tested on: IGROV1 ovarian
# OVCAR-3 ovarian = tested on: OVCAR-3 ovarian
# HS 578T breast = tested on: HS 578T breast
# NCI/ADR-RES ovarian = tested on: NCI/ADR-RES ovarian
SMILES,growth (SR leukemia),growth (RPMI-8226 leukemia),growth (OVCAR-8 ovarian),growth (OVCAR-5 ovarian),growth (OVCAR-4 ovarian),growth (SK-OV-3 ovarian),growth (IGROV1 ovarian),growth (OVCAR-3 ovarian),growth (HS 578T breast),growth (NCI/ADR-RES ovarian)
COc1ccc(C(=O)c2cc(OC)c(OC)c(OC)c2OC)cc1O,26.4%,44.7%,61.3%,92.8%,83.9%,20.1%,57.4%,-21.8% (active),16.3%,-8.84% (active)
O=C1/C(=C/c2ccc([N+](=O)[O-])cc2)CN(C(=O)CCN2CCC(=NO)CC2)C/C1=C\c1ccc([N+](=O)[O-])cc1,8.69% (active),-34.8% (active),6.6% (active),-41.3% (active),-8.21% (active),17.3%,-21.2% (active),-59% (active),22.8%,7.5% (active)
CCOC(=O)c1ccc2c(c1)nc(-c1ccc(OCc3ccccc3)c(OC)c1)n2-c1cc(C(C)(C)C)[nH]n1,68.9%,68.8%,99.7%,88.9%,76.4%,91.2%,83%,81.8%,82.2%,89.1%
Cc1ccc(S(=O)(=O)n2cc(C(=O)C(=O)Nc3ccncc3)c3ccccc32)cc1,28.8%,37.5%,43.2%,57.6%,56%,96.6%,45.1%,-12.1% (active),23.2%,5.21% (active)
COc1ccc(C(=O)N2NC(=O)/C(=C/c3ccccc3F)N=C2c2ccccc2)cc1,104%,119%,101%,108%,106%,112%,107%,114%,110%,105%
O=c1[nH]c(Nc2ccc(S(=O)(=O)O)cc2)nc2nc(Nc3ccc(NC(=S)Nc4ccccc4)cc3)nc(-c3ccc(O)cc3O)c12,61.7%,82.6%,55.5%,116%,107%,114%,61.7%,119%,102%,109%
CC(=O)Oc1csc(N(C(C)=O)c2cc(C(=O)O)cc(C(=O)O)c2)n1,114%,43.3%,104%,101%,90.4%,111%,101%,105%,95.3%,99.2%
Cc1ccc(S(=O)(=O)Nc2c(Br)cc(Br)cc2C(N)=O)cc1,111%,95.2%,105%,99.1%,114%,106%,104%,112%,106%,99.4%
C=C(C)[C@@H]1C[C@@H]2Cc3ccc(Cl)c(C)c3N1O2,80.2%,78.6%,107%,79.5%,91.7%,99.6%,111%,105%,97%,94.2%
O=C(O)c1cn(C2CC2)c2cc(N3CCN(C(=O)/C=C/c4ccc(Cl)cc4)CC3)c(F)cc2c1=O,79.7%,70.7%,80.5%,91%,81%,66.4%,67.2%,78.8%,65.4%,86.1%
COc1cccc(-c2nc3sccn3c2-c2ccnc(NCCCNS(=O)(=O)c3ccc(F)cc3)c2)c1,45.2%,-25.1% (active),16%,83.6%,30.2%,74.8%,29.7%,35.8%,63.7%,10.2%
COc1cccc(/C=C2\Oc3cc(OCCCN4CCCC4)ccc3C2=O)c1OC,70.8%,88.6%,94%,94.9%,99.9%,110%,96.1%,99%,93.9%,97.3%
CC(C)c1ccc2occ(C=C3C(=O)NC(=O)NC3=O)c(=O)c2c1,73.1%,74.8%,80.1%,123%,89.1%,109%,120%,95.6%,111%,90.1%
Cn1ccc(Nc2nccc(Oc3ccc(C(=O)Nc4cccc(F)c4)c(Cl)c3)n2)c1,98.3%,107%,88.2%,87.9%,67%,15.9%,62.4%,55.6%,96.9%,96.6%
CC(C)(C)n1cc(-c2ccnc(NCCCNS(=O)(=O)c3ccc(Cl)cc3)c2)c(-c2cccc(O)c2)n1,-34.5% (active),-29.7% (active),6.22% (active),-20.5% (active),23.4%,37.4%,8.56% (active),4.31% (active),-12.2% (active),12.2%
O=C1/C(=C/c2ccc(Cl)cc2)CN(C(=O)CCN2CCC(=NO)CC2)C/C1=C\c1ccc(Cl)cc1,-5.09% (active),-34.1% (active),-89.8% (active),-63.6% (active),-78.6% (active),-38.2% (active),-67.2% (active),-97.5% (active),-20.3% (active),1.6% (active)
N/C(=N\C(N)=N\c1nc2ccccc2s1)c1ccncc1,19.7%,45.8%,75.6%,96.6%,100%,89.4%,58.2%,39.7%,80.3%,33%
FC(F)(F)c1ccccc1-c1cn2c(ccc3ccccc32)n1,42.4%,98.6%,93.7%,103%,95.2%,80.5%,73.1%,88.3%,71.4%,61.9%
COc1ccc(N=Cc2c(O)ccc3c2oc2cc(Cl)c(O)c(Cl)c23)cc1,83%,78.3%,93.8%,102%,98.3%,104%,62.2%,117%,93.5%,84.5%
Cc1cc(N/N=C/c2nc(-c3ccc(Br)cc3)oc2C)c2cc(Br)ccc2n1,2.16% (active),-9.38% (active),12%,95.6%,-83.5% (active),105%,78.8%,-13.4% (active),85.5%,35%
NNc1cccc(/C=C/c2ccccc2)cc1=O,31.8%,29.8%,57.8%,82.3%,45.9%,76.4%,33.6%,54.6%,78.5%,59.6%
COc1ccc(/C=C2\N=C(c3ccccc3)N(C(=O)c3ccccc3O)NC2=O)cc1,64%,46.2%,109%,98.5%,105%,100%,98.2%,118%,93.8%,93.1%
CCN1C(=O)N(CC)C2C1NN=c1s/c(=C\c3cccnc3)c(=O)n12 (stereo not given),15.1%,47.5%,35.8%,42.1%,44.1%,42.7%,30.7%,-22.9% (active),19.7%,16.2%
C=C1C(=O)O[C@H]2[C@H]1CC/C(Cn1cc(CNC(=O)c3cc4ccccc4[nH]3)nn1)=C\CC[C@@]1(C)O[C@@H]21,4.37% (active),-11.5% (active),44.8%,110%,83%,106%,71%,3.43% (active),99.9%,101%
COc1ccc(-n2c(-c3ccccc3)c(-c3ccccc3)c3c(SCC(=O)N/N=C/c4ccc(Cl)cc4)ncnc32)cc1,105%,87.4%,85.3%,98.3%,92%,73%,87.9%,85.9%,93%,87.1%
CCN1CCN(c2nc(NNC(=O)c3ccccc3)nc(N3CCN(C(c4ccccc4)c4ccccc4)CC3)n2)CC1,-20.5% (active),42%,74.3%,96.2%,38.2%,89.7%,53.1%,52.1%,79.2%,79%
CCCCCCCCCCCCCCCCCCNC(=O)[C@H]1CSC(c2cccs2)N1 (stereo not given in full),-41.2% (active),-51.1% (active),-23% (active),-54.1% (active),42.2%,39.7%,2.04% (active),-17.3% (active),-31.7% (active),-45.3% (active)
